# Source: PubChem BioAssay (Fisher Drug Discovery Resource Center)
# An excerpt weighted towards active compounds, which were near 0.28% of everything screened.
# hcGAS lum: blocks human cGAS activity; recombinant h-cGAS, ATP depletion, Kinase-Glo luminescence; inhibition, % at 12.5 µM; 290,000 tested, 0.081% active; AID 1259398
# NPYLR7 ag: mosquito NPYLR7 agonism | HEK293T NPYLR7/Galpha15, GCaMP6s calcium fluorescence | activation, % at 10 µM | AID 1259423 | 270,000 tested, 0.15% active; in the data active = activation above about 40%
# mcGAS inh: inhibitors of mouse cGAS. Q8C6L5. recombinant cGAS, Kinase-Glo ATP depletion luminescence. inhibition, % at 12.5 µM. 160,000 tested, 0.15% active. AID 1259399
# Target sequence (Q8C6L5 whole entry, looked up): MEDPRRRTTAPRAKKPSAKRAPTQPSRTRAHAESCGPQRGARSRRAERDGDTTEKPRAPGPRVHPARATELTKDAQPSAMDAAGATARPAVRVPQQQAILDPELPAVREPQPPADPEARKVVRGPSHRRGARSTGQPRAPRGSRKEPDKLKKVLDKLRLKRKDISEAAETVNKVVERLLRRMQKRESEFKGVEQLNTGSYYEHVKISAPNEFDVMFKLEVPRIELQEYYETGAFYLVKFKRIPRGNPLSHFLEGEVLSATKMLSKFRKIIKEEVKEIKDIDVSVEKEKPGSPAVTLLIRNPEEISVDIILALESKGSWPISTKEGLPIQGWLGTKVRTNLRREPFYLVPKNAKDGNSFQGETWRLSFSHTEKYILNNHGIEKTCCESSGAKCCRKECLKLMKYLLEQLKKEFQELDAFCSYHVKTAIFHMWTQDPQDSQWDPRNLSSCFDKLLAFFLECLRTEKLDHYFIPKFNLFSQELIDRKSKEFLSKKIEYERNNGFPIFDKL
# Hits are given with their value; i = inactive; nt = no result shown; ! = not confirmed by another sample. Rule as the data show it, unless noted: active = inhibition above about 40%; inactive = the rest.
SMILES,hcGAS lum,NPYLR7 ag,mcGAS inh
CC(=O)N1CCc2c(sc(NC(=O)Cc3ccccc3)c2-c2nc3ccccc3s2)C1,i,i,nt
Cc1ccc(Cl)c(Oc2cc(N3CCOCC3)ncn2)c1,i,nt,i
COc1ccc2c(C)nc(N=C(N)N)nc2c1,i,59,nt
O=c1oc2c(CN3CCN(CCO)CC3)c(O)ccc2cc1-c1nc2ccccc2s1,i,66,nt
N#CC1C(=N)SC(=N)C(C#N)C1c1cccc(F)c1 (stereo unspecified),54,97,45
Nn1c(O)c(C2=c3cc([N+](=O)[O-])ccc3=NC2=O)sc1=S,i,i,nt
CCN1CCN(c2c(CN(CCCOC)C(=O)Nc3ccc(OC)cc3)c(C)nn2-c2ccccc2)CC1,i,i,i
Cc1ccc(C(C)C)c(OCCn2c(CO)nc3ccccc32)c1,i,i,i
C=C(C)Cn1c(C(=O)N2CCN(C(=O)CCC(=O)OCC)C(C)C2)cc2ccoc21 (stereo unspecified),i,57,i
C#CCOCC(O)CN(Cc1ccc2c(c1)OCO2)Cc1cc(C)ccc1C (stereo unspecified),i,i,i
N=C(N)c1ccc(OCCCCCOc2ccc(C(=N)N)cc2)cc1,i,66!,nt
O=C(O)c1c[nH]c2c(ccc3ccccc32)c1=O,i,i,42
CC(C)C(C)N(Cc1ccc(Cl)cc1)Cc1nc(C(=O)NCCc2ccccn2)co1 (stereo unspecified),i,i,i
COc1ccc(Nc2nnc(-c3cc4cc(Cl)ccc4oc3=O)s2)c(OC)c1,i,i,i
CC(=O)Nc1ccc(NC(=O)CSc2nc3c(-c4ccccc4)c(C)nn3c(=O)[nH]2)cc1,i,i,i
CCCCC(=O)Nc1cc([N+](=O)[O-])ccc1OC,i,i,nt
COc1ccc(S(=O)(=O)Oc2ccccc2CN(C(=O)Nc2ccccc2OC)C2CC2)cc1,i,i,i
CN1CCc2c(sc(NC(=O)Cc3ccccc3)c2-c2nc3ccccc3s2)C1,i,45,i
COc1cc(OC)c(C2=NOC3(CC(=O)N(c4cccc(Cl)c4)C3=O)C2)cc1OC (stereo unspecified),i,83,nt
COc1ccc(Nc2nnc(-c3cc4c(ccc5ccccc54)oc3=O)s2)c(OC)c1,i,i,i
O=C(CN1CCCC1c1ccccc1)NCc1ccccc1 (stereo unspecified),i,i,nt
Nc1c(S(=O)(=O)O)cc(Nc2cccc3ccccc23)c2c1C(=O)c1ccccc1C2=O,i,i,nt
O=C1CNc2c(c(=O)oc3ccccc23)N1,52,i,nt
O=c1c2ccc(-c3cccnc3)nc2[nH]n1-c1ccccc1,i,i,nt
CCOc1ccc(NC(=O)C(C)(C)C)cc1S(=O)(=O)N1CCCCC1,i,i,nt
SMILES,hcGAS lum,NPYLR7 ag,mcGAS inh
O=C(CCl)N1N=C(c2ccc(Cl)cc2)CC1c1ccco1 (stereo unspecified),i,i,52
COc1cc(C=C(C#N)S(=O)(=O)c2cc(Cl)ccc2Cl)cc(Br)c1O,i,66,nt
COc1ccc(/C=C2\Oc3c(ccc4c3CN(Cc3ccncc3)CO4)C2=O)cc1OC,i,83,i
COc1ccc2nc(NC(=O)/C=C/c3ccc(Br)cc3)sc2c1,i,i,i
CCOc1ccc(-n2nnc3c(N4CCN(C(=O)CCl)CC4)ncnc32)cc1,i,i,i
CCOC(=O)N1CCc2c(sc(NC(=O)C(C)C)c2-c2nc3ccccc3s2)C1,i,i,nt
N#CC(=Cc1ccccc1I)c1ccccn1,i,i,i
COc1cc([N+](=O)[O-])ccc1NC(=O)CCl,i,i,70
CCCCn1c(N)c(N(CC)C(=O)CCSC)c(=O)[nH]c1=O,i,i,nt
O=C(NN1CCCCC1)c1ccc(S(=O)(=O)N2CCCCCC2)cc1,i,i,i
CCC(=O)N(C)c1nnc(C23CC4CC(CC(C4)C2)C3)s1,i,i,i
C=CCN1C(=O)C(Cc2ccc(OC)cc2)S/C1=N/N=C\c1cccs1 (stereo unspecified),i,88,i
O=S(=O)(Nc1ccccc1F)c1cnc[nH]1,i,i,nt
O=C1c2ccc(-c3nc4ccccc4c(=O)o3)cc2C(=O)N1c1nc2ccccc2s1,i,i,45
C=CCOCC(O)CN(Cc1ccc2c(c1)OCO2)Cc1ccc(C)s1 (stereo unspecified),i,i,83
CCN=c1cc2oc3cc(NCC)c(C)cc3c(-c3ccccc3C(=O)OCC)c-2cc1C,i,159,i
CCOC(=O)C1(C/C=C/c2ccccc2)CCCN(C(=O)c2ccc3c(c2)OCO3)C1 (stereo unspecified),i,i,nt
O=C(CN(Cc1c(F)cccc1F)C1CC1)N(CCc1c[nH]c2ccccc12)Cc1ccc(Cl)c(Cl)c1,i,i,i
NC(=O)NCC(=O)N1CCCC(CCc2ccccc2C(F)(F)F)C1 (stereo unspecified),i,i,i
